PTHR1 ag – activates the human parathyroid hormone receptor PTHR1. HEK293 GP2 PTHR1 cells, GloSensor cAMP luminescence, 1 h. Q03431. Potency, µM (series often up to 115 µM), hits mostly activators. AID 743266. actives 0.075% (n = 410,000); also: nearly all actives have a fitted effect of over 55% in size
Target sequence (Q03431 whole entry, looked up): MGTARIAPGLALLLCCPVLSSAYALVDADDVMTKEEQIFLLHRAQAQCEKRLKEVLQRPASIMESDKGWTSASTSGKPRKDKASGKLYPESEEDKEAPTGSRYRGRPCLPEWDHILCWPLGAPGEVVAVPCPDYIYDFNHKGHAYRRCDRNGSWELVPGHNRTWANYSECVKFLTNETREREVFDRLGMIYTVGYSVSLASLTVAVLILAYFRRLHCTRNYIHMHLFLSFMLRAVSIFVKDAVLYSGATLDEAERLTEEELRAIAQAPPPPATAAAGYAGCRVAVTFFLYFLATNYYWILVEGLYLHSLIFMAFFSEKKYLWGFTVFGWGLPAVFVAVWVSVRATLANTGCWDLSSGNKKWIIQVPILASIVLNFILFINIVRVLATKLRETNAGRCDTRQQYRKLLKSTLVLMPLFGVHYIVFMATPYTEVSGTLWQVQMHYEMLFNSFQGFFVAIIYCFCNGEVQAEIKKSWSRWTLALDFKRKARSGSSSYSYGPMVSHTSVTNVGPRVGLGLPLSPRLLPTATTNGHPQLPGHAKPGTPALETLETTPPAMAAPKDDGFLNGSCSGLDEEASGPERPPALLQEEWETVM
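HEK-293-derived GP2 cells expressing PTHR1 and a GloSensor cAMP reporter, 3,000/well, plated overnight, given luciferin plus IBMX (each 0.5 mM as added) for 1 h at 37 °C, then compound for 1 h at 37 °C. Luminescence was read after 15 min at room temperature.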
HEK293 tox – cytotoxic in the GLP-1 receptor inverse agonist counter-screen; AID 624418; HEK293 cAMP-luciferase reporter cells, luminescence, 24 h; Potency, µM (top dose mostly 38.3 µM), hits mostly inhibitors; actives 0.13% (n = 410,000);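 also: loss of luciferase light is scored as toxicity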
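Seeding density was 200 cells/uL; after overnight-length (12 h) culture, 23 nL compounds went on for 24 h at 37 °C. Readout used a luciferase detection reagent, luminescence taken after 12 min at room temperature.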
GLP-1R inv ag – GLP-1 receptor (human) inverse agonism; P43220; HEK293 GLP-1R CRE-luciferase, luminescence, 24 h; GLP-1R form is constitutively active; Potency, µM (highest dose often 38.3 µM), actives largely listed as inhibitors; actives 1.6% (n = 410,000); also: nearly all actives have a fitted effect of over 55% in size
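HEK293 cells stably co-expressing constitutively active GLP-1R and a cAMP-responsive luciferase reporter were seeded in DMEM with 10% Nu serum, given compounds after 12 h, and incubated 24 h at 37 deg C. Luminescence was then read.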
GLP-1R agonist – agonists of human GLP-1 receptor; HEK293 GLP-1R CRE-luciferase, luminescence, 4-6 h; cells express a hypersensitive GLP-1R form; actives 0.007% (n = 380,000); Potency, µM (doses to about 45.6 µM), hits mostly activators; P43220
Numbers stand for hits. Rows were chosen to be rich in hits. Some 1.7% of all compounds tested hit in one or more screens of this group. Calls follow the shape of the dose curve; as a rule, active = well fitted curve in the direction sought with a large enough effect; inconclusive = small, poorly fitted or top-dose-only effect, or another doubt; inactive = no such curve, though single readings can be large; an effect the other way counts as inactive or inconclusive.

Screening CCC(NC(=O)c1ccncc1)c1ccccc1 (configuration not stated) returned PTHR1 ag inactive, HEK293 tox inactive, GLP-1R inv ag inactive and GLP-1R agonist inactive.
CCCCCC(=O)N1C[C@@H](n2cc(-c3ccc(F)cc3)nn2)[C@H](O)C[C@@H]1c1ccccc1 was read as PTHR1 ag inactive, HEK293 tox inactive, GLP-1R inv ag inconclusive and GLP-1R agonist inactive.
`COc1ccc(CNn2c(-c3cccs3)nc3ccccc3c2=O)cc1OC` gave PTHR1 ag inactive, HEK293 tox inactive, GLP-1R inv ag 10µM and GLP-1R agonist inactive.
For Cc1cc(C)c(S(=O)(=O)Nc2ccc(-c3ccc(N4CCC(C)CC4)nn3)cc2)cc1C the results were PTHR1 ag inactive, HEK293 tox inactive and GLP-1R inv ag inconclusive.
Screening c1cc2cc(-c3c(-c4ccc5c(c4)OCO5)noc3-c3ccsc3)ccc2[nH]1 returned PTHR1 ag inactive, HEK293 tox inactive, GLP-1R inv ag inconclusive and GLP-1R agonist inactive.
Cc1cccc(N2CCN(C(=O)c3ccc(Cl)c(S(=O)(=O)N4CCc5ccccc5C4)c3)CC2)c1C was read as PTHR1 ag inactive, HEK293 tox inactive, GLP-1R inv ag 7.1µM and GLP-1R agonist inactive.
CC(C)Oc1ccc(C(CCN)C2CCCCC2)cc1 (configuration not stated) was read as PTHR1 ag inactive, HEK293 tox inconclusive, GLP-1R inv ag 10µM and GLP-1R agonist inactive.
Screening CCc1ccc(OCC(=O)N(Cc2ccc(C)cc2)Cc2ccco2)cc1 returned PTHR1 ag inactive, HEK293 tox inactive and GLP-1R inv ag inconclusive.
For CCC(Oc1ccccc1)C(=O)Nc1cc(-c2ccccc2OC)nn1-c1ccccc1 (configuration not stated) the results were PTHR1 ag inactive, HEK293 tox inactive and GLP-1R inv ag 4.5µM.
`O=S(=O)(c1cccs1)N1CCN(CC(O)COc2cc(Cl)ccc2Cl)CC1` (configuration not stated) gave PTHR1 ag inactive, HEK293 tox inactive, GLP-1R inv ag 7.9µM and GLP-1R agonist inactive.
Screening CC1CC(C)CN(c2ncnc3c2cnn3Cc2ccc(Cl)cc2)C1 (configuration not stated) returned PTHR1 ag inactive, HEK293 tox inactive, GLP-1R inv ag 2µM and GLP-1R agonist inactive.
Screening Cc1ccc(NC(=O)COC(=O)c2c(-c3ccccc3)noc2C)cc1 returned PTHR1 ag inactive, HEK293 tox inactive, GLP-1R inv ag 10µM and GLP-1R agonist inactive.
CCOc1ccc(S(=O)(=O)Nc2ccc(-c3ccc(N4CCCC4)nn3)cc2)cc1 was read as PTHR1 ag inactive, HEK293 tox inactive and GLP-1R inv ag inactive.
Screening C[C@H](CO)N1C[C@H](C)[C@H](CN(C)Cc2ccccc2)Oc2c(NC(=O)Nc3ccc(F)cc3)cccc2C1=O returned PTHR1 ag inactive, HEK293 tox inactive, GLP-1R inv ag inactive and GLP-1R agonist inactive.
For CC(=O)c1cccc(Nc2c3c(nc4ccccc24)CCC3)c1 the results were PTHR1 ag inactive, HEK293 tox inactive, GLP-1R inv ag inconclusive and GLP-1R agonist inactive.
Screening COc1cc(CNc2ccc(CNc3ncn[nH]3)cc2)ccc1OCc1ccccc1 returned PTHR1 ag inactive, HEK293 tox inactive, GLP-1R inv ag 2µM and GLP-1R agonist inactive.
`Clc1ccc(CSc2nnc(-c3ccc4c(c3)OCO4)o2)cc1` gave PTHR1 ag inactive, HEK293 tox inactive, GLP-1R inv ag inactive and GLP-1R agonist inactive.
`CCC(C)(C)n1nnnc1C(c1ccccc1)N1CCN(Cc2ccccc2)CC1` (configuration not stated) gave PTHR1 ag inactive, HEK293 tox inactive, GLP-1R inv ag inactive and GLP-1R agonist inactive.
For CCCCC(O)(c1ccc(F)cc1)C(CN1CCOCC1)c1ccc(Cl)cc1 (configuration not stated) the results were PTHR1 ag inactive, HEK293 tox inactive, GLP-1R inv ag 2.8µM and GLP-1R agonist inactive.
Screening O=C1C2C3CCCC3=C3CCCC3C2C(=O)N1c1cccc(Cl)c1 (configuration not stated) returned PTHR1 ag inactive, HEK293 tox inactive, GLP-1R inv ag 3.5µM and GLP-1R agonist inactive.
For CCOc1ccc(NC(=O)NCCCCc2ccccc2)cc1 the results were PTHR1 ag inactive, HEK293 tox inactive, GLP-1R inv ag inactive and GLP-1R agonist inactive.
CCCC[C@@H]1CNCCN1CCc1cc(C(F)(F)F)cc(C(F)(F)F)c1 was read as PTHR1 ag inactive, HEK293 tox inconclusive, GLP-1R inv ag 11.2µM and GLP-1R agonist inactive.
For COc1ccc(-c2ccc3[nH]c4c(c3c2)CCN2C[C@@H]([C@H](C)O)[C@@H](N(C)C(=O)Nc3cc(Cl)cc(Cl)c3)C[C@@H]42)cc1 the results were PTHR1 ag inactive, HEK293 tox inactive, GLP-1R inv ag inconclusive and GLP-1R agonist inactive.
N#C/C(=C1/SC[C@@H](c2ccc(Cl)cc2Cl)S1)n1ccnc1 was read as GLP-1R agonist inactive.
CC(C)(C)OC(=O)N(Cc1ccccc1)Cc1ccccc1OCc1cccc(NC(=O)c2ccccc2)c1 was read as PTHR1 ag inactive, HEK293 tox inactive, GLP-1R inv ag inconclusive and GLP-1R agonist inactive.
Screening CN(CC(=O)N1CCOCC1)Cc1c(Cl)cccc1NC(=O)c1ccccc1 returned GLP-1R agonist inactive.
Cc1cc(S(=O)(=O)Nc2ccc(-c3ccc(N4CCCCC4)nn3)cc2)c(C)cc1Cl was read as PTHR1 ag inactive, HEK293 tox inactive and GLP-1R inv ag 7.1µM.
For Cc1ccc(C)c(N2CCN(C(=O)c3cnc4c(-c5ccccc5)c(C)nn4c3C)CC2)c1 the results were PTHR1 ag inactive, HEK293 tox inactive and GLP-1R inv ag inactive.
For OCCCn1c(C2CCCN2c2nc(-c3ccc(F)cc3)cs2)nc2cc(Cl)c(Cl)cc21 (configuration not stated) the results were PTHR1 ag inactive, HEK293 tox inactive, GLP-1R inv ag inconclusive and GLP-1R agonist inactive.
CCCC(O)(c1ccc(Cl)cc1)C(CN1CCOCC1)c1ccc(Cl)cc1 (configuration not stated) was read as PTHR1 ag inactive, HEK293 tox inactive, GLP-1R inv ag inconclusive and GLP-1R agonist inactive.
CC(C)(C)OC(=O)N(CCc1ccccc1)Cc1ccccc1OCc1ccc(NC(=O)C2CCC2)cc1 was read as PTHR1 ag inactive, HEK293 tox inactive, GLP-1R inv ag 3.5µM and GLP-1R agonist inactive.
Screening COc1ccc(NC(=O)C2(C)Cc3c(-c4cccc(NC(C)=O)c4)ccnc3O2)cn1 (configuration not stated) returned PTHR1 ag inactive, HEK293 tox inconclusive, GLP-1R inv ag 1.1µM and GLP-1R agonist inactive.
Screening Cc1ccc(NC(=O)CN(C)C(=O)Cc2ccc(Cl)c(Cl)c2)cc1 returned PTHR1 ag inactive, HEK293 tox inactive, GLP-1R inv ag 7.94µM and GLP-1R agonist inactive.
COc1ccc(NC(=O)CSC2=Nc3ccccc3C3=NC(CCC(=O)NCc4ccc(F)cc4)C(=O)N23)cc1Cl (configuration not stated) was read as PTHR1 ag inactive, HEK293 tox inactive and GLP-1R inv ag inactive.

Bioassay records: PubChem, National Center for Advancing Translational Sciences (NCATS)
